In PubChem BioAssay (NCI):
About 79,000 compounds went through this panel and 15% of them were active in at least one assay; those are over-represented in the sample as a whole. Active and inactive are the calls of the source. Rule as the data show it: active = growth inhibition above about 70%; inactive = the rest.

How the values were obtained:
[1] = NCI Yeast Anticancer Drug Screen. Data for the mec2-1 strain (AID 157); details: S. cerevisiae mec2-1 strain, active compounds read high
In short: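 Using mec2-1 yeast: add compound, measure growth, express inhibition versus vehicle-treated cultures.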

[2] = NCI Yeast Anticancer Drug Screen. Data for the rad14 strain (AID 159);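 also: 0% = growth of vehicle-treated control cultures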; details: S. cerevisiae rad14 strain growth inhibition, active compounds read high
In short: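 Inhibition of growth is reported for a repair-deficient yeast mutant following compound treatment, calculated relative to cultures that received vehicle.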

[3] = NCI Yeast Anticancer Drug Screen. Data for the sgs1 mgt1 strain (AID 161);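 also: 0% = growth of cultures given vehicle only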; details: S. cerevisiae sgs1 mgt1 strain, active compounds read high
In short: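 Yeast cells carrying a defined DNA-repair defect were exposed to test compounds. Growth inhibition was measured relative to vehicle-treated controls.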

[4] = NCI Yeast Anticancer Drug Screen. Data for the CLN2oe strain (AID 163);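 also: 0% = growth of vehicle-only control cultures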; details: S. cerevisiae CLN2oe strain, active compounds read high
In short: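 Whole-cell yeast growth assay. A strain engineered for altered cell-cycle control received compound, and inhibition relative to vehicle-treated cultures was recorded.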

[5] = NCI Yeast Anticancer Drug Screen. Data for the cln2 rad14 strain (AID 165);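 also: 0% = growth equal to vehicle treated cultures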; details: S. cerevisiae cln2 rad14 strain, active compounds read high
In short: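 Yeast strain cln2 rad14, bearing defects in cell cycle control and DNA repair, serves as the test system; values reflect growth inhibition compared with vehicle.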

[6] = NCI Yeast Anticancer Drug Screen. Data for the bub3 strain (AID 167); details: S. cerevisiae bub3 mutant strain, active compounds read high
In short: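 Mutant yeast screening strain plus compound; vehicle-treated cultures serve as the 0% inhibition reference.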

[7] = NCI Yeast Anticancer Drug Screen. Data for the wt2 strain (AID 169); details: S. cerevisiae wt2 strain growth inhibition, active compounds read high
In short: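 Treated yeast vs. vehicle-treated yeast: growth inhibition determined.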

[8] = NCI Yeast Anticancer Drug Screen. Data for the mlh1 strain (AID 171);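 also: 0% = growth of vehicle-treated control cultures of the same strain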; details: S. cerevisiae mlh1 strain growth inhibition, active compounds read high
In short: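 A yeast strain with a defined genetic lesion serves as the test organism. Cultures receive compound or vehicle, and growth is measured.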

[9] = NCI Yeast Anticancer Drug Screen. Data for the sgs1 strain (AID 173);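 also: 0% = growth of vehicle-only control cultures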; details: S. cerevisiae sgs1 mutant, active compounds read high
In short: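 A genetically defined yeast mutant is incubated with the test compound, and its growth is compared to that of the same strain given vehicle.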

[10] = NCI Yeast Anticancer Drug Screen. Data for the rad18 strain (AID 177); details: S. cerevisiae rad18 mutant growth inhibition, active compounds read high
In short: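 Measured value is growth inhibition of a yeast strain bearing a DNA repair alteration, referenced to vehicle-treated cells.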

[11] = NCI Yeast Anticancer Drug Screen. Data for the rad52 strain (AID 147);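 also: 0% = growth of vehicle-treated control cultures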; details: S. cerevisiae rad52 mutant growth inhibition, active compounds read high
In short: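 Here a repair-compromised yeast strain receives each compound; its growth is then quantified and normalised to vehicle-only controls.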

[12] = NCI Yeast Anticancer Drug Screen. Data for the wt1 strain (AID 149);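 also: 0% = growth of vehicle-treated wt1 cultures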; details: S. cerevisiae wt1 strain (SPY 50644) growth inhibition, active compounds read high
In short: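 Each compound is tested on wt1 yeast and the loss of growth versus vehicle gives the inhibition value.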

[13] = NCI Yeast Anticancer Drug Screen. Data for the rad50EPP+ strain (AID 151);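 also: 0% = growth of vehicle-treated control cultures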; details: S. cerevisiae rad50 mutant strain, active compounds read high
In short: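 Read-out is yeast growth inhibition relative to vehicle; cells used were the rad50EPP+ strain.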

[14] = NCI Yeast Anticancer Drug Screen. Data for the mgt1 strain (AID 153); details: S. cerevisiae mgt1 mutant growth inhibition, active compounds read high
In short: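 Measured: inhibition of mgt1 yeast growth by compound, normalized to vehicle-treated cultures.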

[15] = NCI Yeast Anticancer Drug Screen. Data for the rad50 strain (AID 155);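 also: 0% = growth of vehicle-only cultures of the same strain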; details: S. cerevisiae rad50 strain growth inhibition, active compounds read high
In short: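 Vehicle-treated cultures provide the reference for the growth inhibition reported for compound-exposed, repair-deficient yeast.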

[16] = NCI Yeast Anticancer Drug Screen. Data for the mlh1 rad18 strain (AID 175); details: S. cerevisiae mlh1 rad18 strain growth inhibition, active compounds read high
In short: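 Steps: expose repair-defective yeast to compound; measure growth; express inhibition against vehicle-treated controls.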

[17] = at 5.0 µM (retest, dose inferred, filed as 0.5)
[18] = at 50.0 µM (retest, dose inferred, filed as 5.0)

Measured: growth inhibition

CN1C(=O)C(CC(=O)O)NC1=S (stereo unspecified)
inactive: [1]; [17] 2% | [1]; at 11.0 µM 4% | [1]; at 33.0 µM 15% | [1]; [18] 27% | [1]; at 50.0 µM 33.9% | [1]; at 100.0 µM 47% | [2]; at 1.2 µM 0% | [2]; at 3.7 µM 0% | [2]; at 11.0 µM -1% | [2]; at 33.0 µM 16% | [2]; at 100.0 µM 39% | [3]; [17] -1% | [3]; [18] 17% | [3]; at 50.0 µM 58.2% | [4]; at 1.2 µM -3% | [4]; at 3.7 µM -3% | [4]; at 11.0 µM -1% | [4]; at 33.0 µM -2% | [4]; at 100.0 µM 2% | [5]; [17] -10% | [5]; [18] 12% | [5]; at 50.0 µM 2.1% | [6]; at 1.2 µM -4% | [6]; at 3.7 µM -7% | [6]; [17] -10% | [6]; at 11.0 µM -3% | [6]; at 33.0 µM 3% | [6]; [18] 2% | [6]; at 50.0 µM 65.8% | [6]; at 100.0 µM 43% | [7]; at 1.2 µM -2% | [7]; at 3.7 µM 0% | [7]; at 11.0 µM 3% | [7]; at 33.0 µM 7% | [7]; at 100.0 µM 20% | [8]; at 1.2 µM -2% | [8]; at 3.7 µM 0% | [8]; at 11.0 µM 4% | [8]; at 33.0 µM 11% | [8]; at 100.0 µM 46% | [9]; at 1.2 µM 0% | [9]; at 3.7 µM 5% | [9]; at 11.0 µM 9% | [9]; at 33.0 µM 24% | [10]; at 1.2 µM 1% | [10]; at 3.7 µM 0% | [10]; at 11.0 µM -9% | [10]; at 33.0 µM 15% | [10]; at 100.0 µM 45%
active: [9]; at 100.0 µM 70%

CC1CCN(CCC(=O)c2ccc([N+](=O)[O-])cc2)CC1
active: [6]; at 50.0 µM 89.6%
inactive: [11]; at 1.2 µM 9% | [11]; at 3.7 µM 1% | [11]; at 11.0 µM 8% | [11]; at 33.0 µM 34% | [11]; at 100.0 µM 40% | [12]; at 1.2 µM -1% | [12]; at 3.7 µM -1% | [12]; at 11.0 µM 1% | [12]; at 33.0 µM 0% | [12]; at 100.0 µM 7% | [13]; at 1.2 µM 1% | [13]; at 3.7 µM 1% | [13]; at 11.0 µM 3% | [13]; at 33.0 µM 15% | [13]; at 100.0 µM 19% | [14]; at 1.2 µM -4% | [14]; at 3.7 µM 3% | [14]; at 11.0 µM 6% | [14]; at 33.0 µM 21% | [14]; at 100.0 µM 38% | [15]; at 1.2 µM 9% | [15]; at 3.7 µM 13% | [15]; [17] 6% | [15]; at 11.0 µM 15% | [15]; at 33.0 µM 37% | [15]; [18] 31% | [15]; at 50.0 µM 63.5% | [15]; at 100.0 µM 48% | [1]; at 1.2 µM -1% | [1]; at 3.7 µM 2% | [1]; [17] 4% | [1]; at 11.0 µM 1% | [1]; at 33.0 µM 0% | [1]; [18] 69% | [1]; at 50.0 µM 14.5% | [1]; at 100.0 µM 14% | [2]; at 1.2 µM 14% | [2]; at 3.7 µM 25% | [2]; at 11.0 µM 34% | [2]; at 33.0 µM 36% | [2]; at 100.0 µM 45% | [3]; [17] 7% | [3]; [18] 68% | [3]; at 50.0 µM 68.5% | [4]; at 1.2 µM 2% | [4]; at 3.7 µM 5% | [4]; at 11.0 µM 15% | [4]; at 33.0 µM 30% | [4]; at 100.0 µM 40% | [5]; [17] 8% | [5]; [18] 34% | [5]; at 50.0 µM 31.2% | [6]; at 1.2 µM -2% | [6]; at 3.7 µM 2% | [6]; [17] 7% | [6]; at 11.0 µM 6% | [6]; at 33.0 µM 18% | [6]; [18] 65% | [6]; at 100.0 µM 31% | [7]; at 1.2 µM -6% | [7]; at 3.7 µM -2% | [7]; at 11.0 µM 3% | [7]; at 33.0 µM 1% | [7]; at 100.0 µM 16% | [8]; at 1.2 µM 1% | [8]; at 3.7 µM 7% | [8]; at 11.0 µM 9% | [8]; at 33.0 µM 30% | [8]; at 100.0 µM 39% | [9]; at 1.2 µM 2% | [9]; at 3.7 µM 16% | [9]; at 11.0 µM 25% | [9]; at 33.0 µM 46% | [9]; at 100.0 µM 54% | [16]; [17] 7% | [16]; [18] 62% | [16]; at 50.0 µM 40.4% | [10]; at 1.2 µM 6% | [10]; at 3.7 µM 16% | [10]; at 11.0 µM 23% | [10]; at 33.0 µM 20% | [10]; at 100.0 µM 31%

CCN(CC)C(=S)N/N=C(\C)c1ccccc1O
active: [11]; at 33.0 µM 96% | [11]; at 100.0 µM 99% | [12]; at 33.0 µM 98% | [12]; at 100.0 µM 98% | [13]; at 100.0 µM 83% | [14]; at 11.0 µM 71% | [14]; at 33.0 µM 98% | [14]; at 100.0 µM 99% | [15]; at 33.0 µM 98% | [15]; [18] 96% | [15]; at 50.0 µM 93.3% | [15]; at 100.0 µM 99% | [1]; at 33.0 µM 97% | [1]; [18] 98% | [1]; at 50.0 µM 94.5% | [1]; at 100.0 µM 99% | [2]; at 33.0 µM 96% | [2]; at 100.0 µM 98% | [3]; [18] 95% | [3]; at 50.0 µM 94% | [4]; at 33.0 µM 96% | [4]; at 100.0 µM 99% | [5]; [18] 95% | [5]; at 50.0 µM 89.3% | [6]; [17] 95% | [6]; at 33.0 µM 97% | [6]; [18] 98% | [6]; at 50.0 µM 93.3% | [6]; at 100.0 µM 99% | [7]; at 33.0 µM 97% | [7]; at 100.0 µM 98% | [8]; at 33.0 µM 98% | [8]; at 100.0 µM 99% | [16]; [18] 97% | [16]; at 50.0 µM 92.2% | [10]; at 33.0 µM 97% | [10]; at 100.0 µM 98%
inactive: [11]; at 1.2 µM -36% | [11]; at 3.7 µM -42% | [11]; at 11.0 µM -1% | [12]; at 1.2 µM -7% | [12]; at 3.7 µM -3% | [12]; at 11.0 µM 28% | [13]; at 1.2 µM 9% | [13]; at 3.7 µM -7% | [13]; at 11.0 µM 15% | [13]; at 33.0 µM 45% | [14]; at 1.2 µM 9% | [14]; at 3.7 µM 16% | [15]; at 1.2 µM 0% | [15]; at 3.7 µM -13% | [15]; [17] -1% | [15]; at 11.0 µM 22% | [1]; at 1.2 µM 3% | [1]; at 3.7 µM -3% | [1]; [17] 35% | [1]; at 11.0 µM 40% | [2]; at 1.2 µM 3% | [2]; at 3.7 µM -22% | [2]; at 11.0 µM 26% | [3]; [17] -3% | [4]; at 1.2 µM 13% | [4]; at 3.7 µM -5% | [4]; at 11.0 µM 42% | [5]; [17] 54% | [6]; at 1.2 µM -21% | [6]; at 3.7 µM -7% | [6]; at 11.0 µM 36% | [7]; at 1.2 µM -37% | [7]; at 3.7 µM -31% | [7]; at 11.0 µM 6% | [8]; at 1.2 µM 11% | [8]; at 3.7 µM 25% | [8]; at 11.0 µM 66% | [16]; [17] -18% | [10]; at 1.2 µM 18% | [10]; at 3.7 µM 9% | [10]; at 11.0 µM 29%
